Screening results: PubChem, National Center for Advancing Translational Sciences (NCATS)
Compounds with a hit are over-represented: about 6.2% of the library has one in this group of screens.
HCMV antiviral – qHTS Assay for inhibitors of the human cytomegalovirus (HCMV). HFF cells, HCMV-luciferase reporter, 72 h; stronger effect = lower value. activity change, negative = inhibition, % at 57.5 µM. actives 4.5% (n = 410,000). AID 1259415, 2018; in the data active = activity change below about -60%; inconclusive = no clear call, values can overlap the other calls; inactive = above about -39%
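Steps: HFFs plated, 16 h 37C; compounds added; HCMV-luciferase added to MOI 1 PFU/cell; 72 h 37C; OneGlo reagent, 5 min room temperature; luminescence read, normalized to controls.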
Lassa entry inh – qHTS for Inhibitors of binding or entry into cells for Lassa Virus; Lassa virus pseudotype entry inhibition, cell reporter; Potency, µM (titrated, usually from 37.9 µM), for inactives: at the highest dose activity change, negative = inhibition, actives largely listed as inhibitors; actives 1.2% (n = 300,000); AID 540256, 2011; calls by dose curve; tested in HEK293 cells; also: potency is read from the fitted curve at half-maximal effect; nearly all actives have a fitted effect of over 50% in size
MARV entry inh – qHTS for inhibitors of binding or entry into cells for Marburg Virus | actives 1.8% (n = 300,000) | Potency, µM (titrated, usually from 37.8 µM), inactives show at the top dose activity change, negative = inhibition, usual class: inhibitors | Marburg virus pseudotyped entry inhibition, cell reporter; calls by dose curve; tested in HEK293 cells; also: potency is read from the fitted curve at half-maximal effect
FMDV inh – High Throughput Screening for Foot and Mouth Disease Virus Antivirals. AID 1159524, 2015. Potency, µM (top dose mostly 57.9 µM), inactives show top-dose activity change, negative = inhibition, usual class: inhibitors. actives 1.2% (n = 410,000). FMDV antiviral cell-based qHTS; calls by dose curve; tested in HEK293T cells; also: read-out not given here; potency is read from the fitted curve at half-maximal effect; nearly all actives have a fitted effect of over 45% in size
* marks the source's active call; other numbers are inactive results; ! = a repeat was not active; [ ] = dose if it differs, or a comment. % is scaled to controls: 0 for no effect and ±100 for the full control effect.

What do the screens show for `Cc1nn(Cc2ccc(Cl)cc2Cl)c(C)c1NC(=O)c1nn(C)cc1Cl`?
HCMV antiviral: -21; Lassa entry inh: -24%; MARV entry inh: inconclusive; FMDV inh: 0%

What do the screens show for `CC(C)C(=O)Nc1ccc(COc2ccccc2CN(Cc2ccccc2)C(=O)OC(C)(C)C)cc1`?
HCMV antiviral: -74*; FMDV inh: -15%

What do the screens show for `Cc1cnc(CNc2cc(-c3ccc4c(c3)OCO4)ncn2)cn1`?
FMDV inh: 22%

Results for CN(NC(=O)C(C)(C)C)c1nc(-c2ccccc2)nnc1C(F)(F)F ?
HCMV antiviral: -63*; Lassa entry inh: 10%; MARV entry inh: 10%; FMDV inh: -11%

What do the screens show for `CCCNC(=O)CCn1nc(-c2ccc(Cl)cc2)c2ccccc2c1=O`?
HCMV antiviral: -24; Lassa entry inh: 4%; MARV entry inh: inconclusive; FMDV inh: -9%

Results for COc1cccc(NC(=O)Nc2ccc3snnc3c2)c1 ?
HCMV antiviral: -23; Lassa entry inh: 23%[46.1 µM]; MARV entry inh: inconclusive; FMDV inh: 13%

What do the screens show for `N#CC(C#N)=C1c2cc(S(=O)(=O)NCCO)ccc2-c2ccc(S(=O)(=O)NCCO)cc21`?
HCMV antiviral: -37; FMDV inh: -17%

Results for COc1cccc(CC(=O)Nc2ccc(S(=O)(=O)N3CCCCC3)cc2)c1 ?
HCMV antiviral: -6; Lassa entry inh: inconclusive; MARV entry inh: 10µM*; FMDV inh: 15%

How did O=C(Nc1ccc(C(F)(F)F)cc1)N1CCN(c2ccnc3cc(Cl)ccc23)CC1 do in these assays?
HCMV antiviral: -72*; Lassa entry inh: inconclusive; MARV entry inh: inconclusive; FMDV inh: inconclusive

Results for c1nc(NCCN2CCOCC2)c2c3c(sc2n1)CCCCC3 ?
HCMV antiviral: 1; Lassa entry inh: -7%; MARV entry inh: -4%; FMDV inh: -15%

What do the screens show for `COc1ccc(-n2nnnc2SCC(=O)N2C(C)CCCC2C)c(OC)c1` (stereo not given)?
HCMV antiviral: -79*; Lassa entry inh: -8%; MARV entry inh: -23%

How did COc1ccc(C(=O)Nc2cccnc2Cl)cc1OC do in these assays?
HCMV antiviral: -87*; FMDV inh: 1%

Results for Cc1nn(-c2ccccc2)c(C)c1/C=N/NC(=O)CSc1nnc(SCc2ccccc2Cl)s1 ?
HCMV antiviral: -18; Lassa entry inh: 2.1µM*; MARV entry inh: inconclusive; FMDV inh: 6%

What do the screens show for `CCNC(=O)C1CCCN(C(=O)c2cccc(C#N)c2)CC1` (stereo not given)?
HCMV antiviral: -16; FMDV inh: -15%

How did CC(C)[Si]1(C(C)C)OCC2OC(n3cnc4c(N)ncnc43)C(N)C2O[Si](C(C)C)(C(C)C)O1 (stereo not given) do in these assays?
HCMV antiviral: -27; Lassa entry inh: inconclusive; MARV entry inh: 13µM*; FMDV inh: inconclusive

What do the screens show for `Cc1ccc(S(=O)(=O)N2CCN(c3cc4c(cc3[N+](=O)[O-])n(C)c(=O)n4C)CC2)cc1`?
HCMV antiviral: -18; Lassa entry inh: inconclusive; MARV entry inh: 23µM*

What do the screens show for `COc1cc(=O)n2c(c1C(=O)NC(C)c1ccco1)CCN(C(=O)c1ccc(F)cc1Cl)CC2` (stereo not given)?
FMDV inh: 22%

Results for CNc1nc2c(c(=O)n(C)c(=O)n2C)n1CCCc1ccccc1 ?
HCMV antiviral: inconclusive; Lassa entry inh: inconclusive; MARV entry inh: inconclusive; FMDV inh: 0%

How did COc1cc(OC)c2c(-c3cccc(-c4sccc4C(C)=O)c3)cc(=O)oc2c1 do in these assays?
HCMV antiviral: -79*; FMDV inh: 0%

What do the screens show for `COc1ccccc1-c1cc(C(F)(F)F)nc(S(=O)(=O)CCCC(=O)Nc2cc(OC)c(OC)c(OC)c2)n1`?
HCMV antiviral: -2; Lassa entry inh: inconclusive; MARV entry inh: inconclusive; FMDV inh: 19%

How did CC1Cc2ccccc2N1C(=O)CSc1nnc(-c2ccccc2)c(-c2ccccc2)n1 (stereo not given) do in these assays?
HCMV antiviral: -83*; Lassa entry inh: inconclusive; MARV entry inh: inconclusive; FMDV inh: inconclusive

How did Cn1nnnc1SCC(=O)Nc1cccc([N+](=O)[O-])c1 do in these assays?
HCMV antiviral: -68*; Lassa entry inh: 12%; MARV entry inh: 8%[46.1 µM]; FMDV inh: -2%

Results for CC1CN(CCC(=O)NCc2ccc3ncccc3c2)Cc2cc(Cl)ccc2O1 (stereo not given) ?
FMDV inh: -4%

How did CCCCCCCc1cc2ccccc2c2c(C(=O)OC)c(C(=O)OC)c(C(=O)OC)n12 do in these assays?
Lassa entry inh: inconclusive; MARV entry inh: 18%[14.2 µM]

How did CC(=O)N1CCC2(CC1)CN(Cc1ccc(C#N)cc1)C2 do in these assays?
FMDV inh: 2%

What do the screens show for `CCC(C)Sc1ccc(-c2nc3cc(C)ccn3c2NC2CCCCC2)cc1` (stereo not given)?
HCMV antiviral: -102*!; FMDV inh: inconclusive

Results for CC(C)C1CC(CCNCc2ccc3c(c2)OCO3)(c2ccccc2)CCO1 (stereo not given) ?
HCMV antiviral: -29; Lassa entry inh: inconclusive; MARV entry inh: 10µM*; FMDV inh: 20%

How did O=C(NCc1ccco1)c1csc2c1CCCC2 do in these assays?
HCMV antiviral: -65*; Lassa entry inh: 8%; MARV entry inh: 0%[46.1 µM]; FMDV inh: 16%

How did Cc1ccc(C)c(CN2C(=O)c3ccccc3S(=O)c3ccc(C(=O)N4CCN(c5ccccn5)CC4)cc32)c1 (stereo not given) do in these assays?
HCMV antiviral: -98*; Lassa entry inh: inconclusive; MARV entry inh: inconclusive; FMDV inh: -25%

Results for Cc1c(/C(O)=C2/C(=O)C(=O)N(Cc3cccnc3)C2c2ccccn2)cnn1-c1ccccc1 (stereo not given) ?
HCMV antiviral: -76*; Lassa entry inh: -13%; MARV entry inh: inconclusive; FMDV inh: 4µM*

How did CCOc1ccc(OCC(=O)Nc2ccccc2N2CCCC2)cc1 do in these assays?
HCMV antiviral: -20; Lassa entry inh: inconclusive; MARV entry inh: -28%; FMDV inh: inconclusive

Results for COc1ccccc1C/C(N)=N/OC(=O)c1cccs1 ?
HCMV antiviral: 65; Lassa entry inh: 10µM*; MARV entry inh: 11µM*; FMDV inh: -6%

How did Cn1c(NC(=O)C[n+]2cc(-c3ccccc3)n3c2CCC3)cc(=O)n(C)c1=O do in these assays?
HCMV antiviral: 12; Lassa entry inh: 3%; MARV entry inh: 1%; FMDV inh: -9%

What do the screens show for `O=C(COc1ccc(Br)cc1Br)NC1CCCC1`?
HCMV antiviral: -63*; FMDV inh: 9%

What do the screens show for `CCOc1ccc(S(=O)(=O)N2CCN(C(=O)c3ccc(Cl)c(S(=O)(=O)N4CCOCC4)c3)CC2)cc1`?
HCMV antiviral: -60*; FMDV inh: inconclusive

What do the screens show for `O=C(COc1ccccc1)NNc1c2ccccc2nc2ccccc12`?
HCMV antiviral: -92*; Lassa entry inh: inconclusive; MARV entry inh: 11µM*; FMDV inh: 25µM*

Results for CS(C)(=O)=O ?
FMDV inh: 6%
